Laboratory results: PubChem BioAssay AID1159580 (chemical genetic matrix, 2015)
About 2,000 (36%) of roughly 5,500 compounds were called active. Inconclusive results (about 18%) are left out. No stated cut-off is given here; in the data, active means normalized growth mostly below about 0.91 (no sharp cut-off); inconclusive means no clear call, values can overlap the other calls; inactive means mostly above about 0.92. The list shows a part of the results.

Assay: chemical genetic growth profiling, strain panel (AID 1159580);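 further: tested at 20 µM; growth read once vehicle control cultures reached saturation at 30 °C; 1 = growth at the plate median or of vehicle wells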
Details: growth OD

Measured: normalized growth

Cc1ccc(-c2cc(C(F)(F)F)nn2-c2ccc(S(N)(=O)=O)cc2)cc1
inactive: S. cerevisiae deletion strains, locus YJR075W, strain HOC1, stronger effect = lower value 1.02 | S. cerevisiae deletion strains, locus YKL009W, strain mrt4, stronger effect = lower value 0.965 | S. cerevisiae deletion strains, locus YKL068W, stronger effect = lower value 1 | S. cerevisiae deletion strains, locus YKL085W, strain MDH1 (second series), stronger effect = lower value 1 | S. cerevisiae deletion strains, locus YKL085W, strain MDH1, stronger effect = lower value 1 | S. cerevisiae deletion strains, locus YKL160W, strain elf1, stronger effect = lower value 1.03 | S. cerevisiae deletion strains, locus YKL190W, strain CNB1, stronger effect = lower value 0.999 | S. cerevisiae deletion strains, locus YKR001C, strain vps1, stronger effect = lower value 0.988 | S. cerevisiae deletion strains, locus YKR026C, strain gcn3, stronger effect = lower value 1.03 | S. cerevisiae deletion strains, locus YKR091W, strain srl3, stronger effect = lower value 1.02 | S. cerevisiae deletion strains, locus YLL001W, strain dnm1, stronger effect = lower value 1.03 | S. cerevisiae deletion strains, locus YLL026W, stronger effect = lower value 1.02 | S. cerevisiae deletion strains, locus YLL041C, strain sdh2, stronger effect = lower value 1.02 | S. cerevisiae deletion strains, locus YLR027C, strain aat2, stronger effect = lower value 1.02 | S. cerevisiae deletion strains, locus YLR039C, strain RIC1, stronger effect = lower value 0.967 | S. cerevisiae deletion strains, locus YLR058C, strain SHM2, stronger effect = lower value 0.998 | S. cerevisiae deletion strains, locus YLR102C, strain apc9, stronger effect = lower value 1.01 | S. cerevisiae deletion strains, locus YLR113W, strain HOG1, stronger effect = lower value 0.984 | S. cerevisiae deletion strains, locus YLR221C, strain rsa3, stronger effect = lower value 1.03 | S. cerevisiae deletion strains, locus YLR258W, strain gsy2, stronger effect = lower value 1.02 | S. cerevisiae deletion strains, locus YLR262C, strain YPT6 (second series), stronger effect = lower value 1.01 | S. cerevisiae deletion strains, locus YLR262C, strain YPT6, stronger effect = lower value 0.939 | S. cerevisiae deletion strains, locus YLR268W, strain sec22, stronger effect = lower value 1.08 | S. cerevisiae deletion strains, locus YLR320W, strain mms22, stronger effect = lower value 1.04 | S. cerevisiae deletion strains, locus YLR330W, strain CHS5, stronger effect = lower value 1 | S. cerevisiae deletion strains, locus YLR342W, strain FKS1 (second series), stronger effect = lower value 1.04 | S. cerevisiae deletion strains, locus YLR342W, strain FKS1, stronger effect = lower value 1.03 | S. cerevisiae deletion strains, locus YLR357W, strain rsc2, stronger effect = lower value 1.09 | S. cerevisiae deletion strains, locus YLR370C, strain arc18, stronger effect = lower value 1.03 | S. cerevisiae deletion strains, locus YLR371W, strain rom2, stronger effect = lower value 1.02 | S. cerevisiae deletion strains, locus YLR384C, strain iki3, stronger effect = lower value 1.02 | S. cerevisiae deletion strains, locus YLR418C, strain cdc73, stronger effect = lower value 1.01 | S. cerevisiae deletion strains, locus YML016C, strain PPZ1, stronger effect = lower value 0.989 | S. cerevisiae deletion strains, locus YML032C, strain rad52, stronger effect = lower value 1.05 | S. cerevisiae deletion strains, locus YML120C, strain ndi1, stronger effect = lower value 1.03 | S. cerevisiae deletion strains, locus YML124C, strain tub3, stronger effect = lower value 1.01 | S. cerevisiae deletion strains, locus YMR058W, strain fet3, stronger effect = lower value 1.03 | S. cerevisiae deletion strains, locus YMR078C, strain ctf18, stronger effect = lower value 1.02 | S. cerevisiae deletion strains, locus YMR125W, strain sto1, stronger effect = lower value 1.03 | S. cerevisiae deletion strains, locus YMR129W, stronger effect = lower value 1.02 | S. cerevisiae deletion strains, locus YMR205C, strain PFK2, stronger effect = lower value 1.04 | S. cerevisiae deletion strains, locus YMR223W, strain ubp8, stronger effect = lower value 0.999 | S. cerevisiae deletion strains, locus YMR231W, strain pep5, stronger effect = lower value 1.03 | S. cerevisiae deletion strains, locus YMR263W, strain SAP30, stronger effect = lower value 1.01 | S. cerevisiae deletion strains, locus YMR307W, strain GAS1, stronger effect = lower value 0.959 | S. cerevisiae deletion strains, locus YNL067W, strain RPL9B, stronger effect = lower value 1.02 | S. cerevisiae deletion strains, locus YNL071W, strain lat1, stronger effect = lower value 1.02 | S. cerevisiae deletion strains, locus YNL128W, strain TEP1, stronger effect = lower value 1.02 | S. cerevisiae deletion strains, locus YNL153C, strain GIM3, stronger effect = lower value 1.03 | S. cerevisiae deletion strains, locus YNL183C, strain NPR1, stronger effect = lower value 0.954 | S. cerevisiae deletion strains, locus YNL209W, strain ssb2, stronger effect = lower value 1.02 | S. cerevisiae deletion strains, locus YNL233W, strain BNI4, stronger effect = lower value 1.02 | S. cerevisiae deletion strains, locus YNL248C, strain rpa49, stronger effect = lower value 1.03 | S. cerevisiae deletion strains, locus YNL250W, strain rad50, stronger effect = lower value 1.02 | S. cerevisiae deletion strains, locus YNL271C, strain bni1, stronger effect = lower value 1.01 | S. cerevisiae deletion strains, locus YNL298W, strain CLA4, stronger effect = lower value 0.992 | S. cerevisiae deletion strains, locus YNL307C, strain MCK1, stronger effect = lower value 1 | S. cerevisiae deletion strains, locus YNL322C, strain KRE1 (second series), stronger effect = lower value 1.03 | S. cerevisiae deletion strains, locus YNL322C, strain KRE1, stronger effect = lower value 0.997 | S. cerevisiae deletion strains, locus YNR049C, strain mso1, stronger effect = lower value 1.03 | S. cerevisiae deletion strains, locus YNR052C, strain pop2, stronger effect = lower value 1.01 | S. cerevisiae deletion strains, locus YOL006C, strain TOP1, stronger effect = lower value 1 | S. cerevisiae deletion strains, locus YOL012C, strain htz1 0.962 | S. cerevisiae deletion strains, locus YOL147C, strain pex11, stronger effect = lower value 1.01 | S. cerevisiae deletion strains, locus YOR001W, strain rrp6, stronger effect = lower value 1.03 | S. cerevisiae deletion strains, locus YOR061W, strain CKA2, stronger effect = lower value 0.998 | S. cerevisiae deletion strains, locus YOR069W, strain VPS5, stronger effect = lower value 0.996 | S. cerevisiae deletion strains, locus YOR070C, strain gyp1, stronger effect = lower value 1.02 | S. cerevisiae deletion strains, locus YOR080W, strain dia2, stronger effect = lower value 1.05 | S. cerevisiae deletion strains, locus YOR083W, strain WHI5, stronger effect = lower value 1.02 | S. cerevisiae deletion strains, locus YOR106W, strain vam3, stronger effect = lower value 1.04 | S. cerevisiae deletion strains, locus YOR136W, strain idh2, stronger effect = lower value 1.01 | S. cerevisiae deletion strains, locus YOR144C, strain elg1, stronger effect = lower value 1.01 | S. cerevisiae deletion strains, locus YOR184W, strain ser1, stronger effect = lower value 1.01 | S. cerevisiae deletion strains, locus YOR231W, strain MKK1, stronger effect = lower value 0.968 | S. cerevisiae deletion strains, locus YOR265W, strain rbl2, stronger effect = lower value 1.01 | S. cerevisiae deletion strains, locus YOR270C, strain vph1, stronger effect = lower value 1.07 | S. cerevisiae deletion strains, locus YOR290C, strain snf2, stronger effect = lower value 1.03 | S. cerevisiae deletion strains, locus YOR316C, strain cot1, stronger effect = lower value 1.01 | S. cerevisiae deletion strains, locus YPL051W, strain arl3, stronger effect = lower value 1.02 | S. cerevisiae deletion strains, locus YPL055C, strain LGE1, stronger effect = lower value 0.986 | S. cerevisiae deletion strains, locus YPL078C, strain atp4, stronger effect = lower value 1.02 | S. cerevisiae deletion strains, locus YPL106C, strain sse1, stronger effect = lower value 1.04 | S. cerevisiae deletion strains, locus YPL240C, strain hsp82, stronger effect = lower value 1.02 | S. cerevisiae deletion strains, locus YPL241C, strain CIN2, stronger effect = lower value 0.995 | S. cerevisiae deletion strains, locus YPL256C, strain CLN2, stronger effect = lower value 0.96 | S. cerevisiae deletion strains, locus YPR119W, strain clb2, stronger effect = lower value 1.01 | S. cerevisiae deletion strains, locus YPR141C, strain kar3, stronger effect = lower value 1 | S. cerevisiae deletion strains, locus YPR163C, strain tif3, stronger effect = lower value 1.02 | S. cerevisiae deletion strains, locus YPR167C, strain met16, stronger effect = lower value 1.01 | S. cerevisiae deletion strains, strain wtn01, stronger effect = lower value 1.03 | S. cerevisiae strains, strain wild type, stronger effect = lower value 0.996
